Data on five molecules can be found in PubChem BioAssay.

A short description of assay [1]: compounds binding Alexa647 anti-His antibody – biochemical, small-molecule microarray, 635 nm fluorescence, artefact control for SMM control protein annotation, primary screen (AID 1128).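 Also: score merges feature fluorescence with signal-to-noise for each printed compound spot.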 The following applies: higher = more signal.
In assay [2] the test system is Human papillomavirus type 1a E7 protein (residues 1-88). The assay can be described thus: HPV1a E7 small-molecule binders, primary screen, biochemical, small-molecule microarray, residues 1-88, 635 nm (AID 1129). The following applies: small-molecule microarray binding, fluorescence 635 nm; higher = more signal.
The target of assay [3] is Focal adhesion kinase 1 (Homo sapiens) (UniProt Q05397). The assay is described as follows: PTK2 protein binding on printed compound slides – biochemical, small-molecule microarray, 635/667 nm fluorescence, BSA, DTT, primary screen (AID 1130).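 Also: composite of spot emission at 667 nm and signal to noise over triplicate slides.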 Particulars: 635 nm fluorescence, higher = more signal.
Chain of Focal adhesion kinase 1 (Homo sapiens) (Q05397 whole entry, looked up): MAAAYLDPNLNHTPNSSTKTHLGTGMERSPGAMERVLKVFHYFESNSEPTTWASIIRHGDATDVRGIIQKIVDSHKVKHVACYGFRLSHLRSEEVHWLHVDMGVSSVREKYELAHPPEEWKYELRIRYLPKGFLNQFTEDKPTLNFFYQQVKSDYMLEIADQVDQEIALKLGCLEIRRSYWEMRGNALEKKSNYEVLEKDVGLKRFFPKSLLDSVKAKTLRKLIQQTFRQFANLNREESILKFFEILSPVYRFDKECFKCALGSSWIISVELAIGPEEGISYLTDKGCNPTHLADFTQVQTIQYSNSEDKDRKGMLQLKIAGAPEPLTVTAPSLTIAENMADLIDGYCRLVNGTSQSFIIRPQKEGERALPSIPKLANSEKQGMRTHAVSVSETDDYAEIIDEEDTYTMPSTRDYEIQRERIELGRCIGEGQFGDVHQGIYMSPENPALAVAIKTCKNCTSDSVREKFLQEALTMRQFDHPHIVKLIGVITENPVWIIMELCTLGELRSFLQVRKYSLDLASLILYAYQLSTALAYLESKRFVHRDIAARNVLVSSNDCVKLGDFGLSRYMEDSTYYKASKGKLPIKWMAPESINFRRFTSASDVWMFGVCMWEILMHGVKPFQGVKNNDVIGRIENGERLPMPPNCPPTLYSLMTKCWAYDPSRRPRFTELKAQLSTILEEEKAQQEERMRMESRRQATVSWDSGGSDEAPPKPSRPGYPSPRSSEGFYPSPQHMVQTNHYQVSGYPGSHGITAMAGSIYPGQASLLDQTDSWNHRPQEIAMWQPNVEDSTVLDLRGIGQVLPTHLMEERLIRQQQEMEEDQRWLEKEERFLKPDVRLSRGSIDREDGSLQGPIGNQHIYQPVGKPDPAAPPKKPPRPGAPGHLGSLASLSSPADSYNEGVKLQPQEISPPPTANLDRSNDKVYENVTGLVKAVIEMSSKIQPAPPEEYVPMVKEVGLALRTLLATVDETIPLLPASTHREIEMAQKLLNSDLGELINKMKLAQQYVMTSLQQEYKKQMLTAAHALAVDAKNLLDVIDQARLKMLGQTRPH
Assay [4] relates to Fibrinogen (Alexa647-labelled). The assay is described as follows: Alexa647-fibrinogen binding to printed small molecules – biochemical, small-molecule microarray, 635/667 nm fluorescence, artefact control for SMM control-protein annotation, profiling panel (AID 1131).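 Also: z-score merges 667 nm fluorescence with per-spot signal-to-noise over triplicate slides.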 Particulars: fibrinogen-A647 binding fluorescence, higher = more signal.
Assay [5] has as its target Follistatin (Homo sapiens) (UniProt P19883). The assay can be described thus: FST protein binding to printed compounds – biochemical, small-molecule microarray, 635/667 nm fluorescence, primary screen (AID 1132). Particulars: 635 nm fluorescence, higher = more signal.
The target in assay [6] is Fibroblast growth factor 2 (Homo sapiens) (UniProt P09038). The assay is described as follows: basic fibroblast growth factor binding to printed compounds – biochemical, small-molecule microarray, 635/667 nm fluorescence, primary screen (AID 1133). Particulars: FGF2, fluorescence 635/667, higher = more signal.
Chain of Fibroblast growth factor 2 (Homo sapiens) (P09038 whole entry, looked up): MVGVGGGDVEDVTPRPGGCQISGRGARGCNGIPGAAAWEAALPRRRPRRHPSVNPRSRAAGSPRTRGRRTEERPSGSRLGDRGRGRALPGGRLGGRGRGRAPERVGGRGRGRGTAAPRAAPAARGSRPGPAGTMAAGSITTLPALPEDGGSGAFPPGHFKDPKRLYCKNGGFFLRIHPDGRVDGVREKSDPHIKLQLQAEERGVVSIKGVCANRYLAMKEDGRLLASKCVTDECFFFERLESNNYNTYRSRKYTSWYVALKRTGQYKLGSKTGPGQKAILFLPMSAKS
A short description of assay [7]: JC-1 mitochondrial potential readout, lung cancer cells – cell-based, A549, JC-1 fluorescence, basal, 24 h, 100 nL, profiling panel (AID 1138).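 Also: A549 lung adenocarcinoma cells under basal conditions with no added stimulus; test concentration not given here.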 The following applies: higher = more signal.
Another assay has as its system Lefty1. The assay can be described thus: Lefty1 protein binding to printed compounds – biochemical, small-molecule microarray, 635/667 nm fluorescence, primary screen (AID 1139). Particulars: fluorescence 635/667, higher = more signal.
Assay [8] deals with wheat germ agglutinin (Triticum aestivum), Alexa647-labelled. The assay can be described thus: Alexa647-WGA lectin binding to printed small molecules – biochemical, small-molecule microarray, 635/667 nm fluorescence, artefact control for SMM control-protein annotation, profiling panel (AID 1140).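 Also: score merges 667 nm feature emission with signal to noise over triplicate slides.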 Particulars: WGA-A647 binding, 635 nm fluorescence, higher = more signal.
The target in assay [9] is Luciferin 4-monooxygenase (Photinus pyralis) (UniProt P08659). The assay is described as follows: inhibition of purified Photinus pyralis luciferase – biochemical, luminescence, purified enzyme, 2006 set, primary screen (AID 1141).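 Also: cell-free assay with purified firefly luciferase at 100 ng per well in PBS; test concentration not given here.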 The following applies: purified firefly luciferase, SteadyGlo luminescence, 30 min; higher = more signal, called active from +8 up or from −8 down.
Chain of Luciferin 4-monooxygenase (Photinus pyralis) (P08659 whole entry, looked up): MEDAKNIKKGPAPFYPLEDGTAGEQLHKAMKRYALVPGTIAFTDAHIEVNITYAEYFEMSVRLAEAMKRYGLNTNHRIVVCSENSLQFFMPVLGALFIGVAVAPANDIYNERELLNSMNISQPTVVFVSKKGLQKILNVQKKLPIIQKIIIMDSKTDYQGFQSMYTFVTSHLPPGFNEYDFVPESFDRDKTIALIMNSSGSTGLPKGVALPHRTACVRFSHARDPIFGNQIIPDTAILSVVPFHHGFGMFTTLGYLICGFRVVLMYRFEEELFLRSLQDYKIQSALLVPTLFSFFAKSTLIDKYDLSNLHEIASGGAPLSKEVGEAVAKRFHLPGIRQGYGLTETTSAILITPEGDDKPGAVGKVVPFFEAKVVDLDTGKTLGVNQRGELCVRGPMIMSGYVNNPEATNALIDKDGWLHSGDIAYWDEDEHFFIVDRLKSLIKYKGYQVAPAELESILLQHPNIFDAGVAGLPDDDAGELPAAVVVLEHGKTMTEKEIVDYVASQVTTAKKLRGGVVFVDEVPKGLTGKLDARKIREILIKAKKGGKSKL

In assay [10] the test system is Wnt5a (protein binding on small-molecule microarray). The assay is described as follows: small molecules binding Wnt5a protein – biophysical, small-molecule microarray, 635/667 nm fluorescence, primary screen (AID 1142).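 Also: fluorescence read at 667 nm with signal to noise per printed feature.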 Particulars: 635 nm fluorescence, higher = more signal.
A short description of assay [11]: ATP-based viability of Huh7 replicon cells – cell-based, CellTiter-Glo luminescence, basal, 48 h, cytotoxicity control for HCV replication inhibitor project, primary screen (AID 1143).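 Also: Huh7 hepatoma cells carrying a hepatitis C replication reporter with no stimulus; test concentration not given here.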 The following applies: higher = more signal, called active from +8 up or from −8 down.
Assay [12] is described as follows: Pseudomonas biofilm growth suppression – PAO1 strain, BacTiter-Glo luminescence, LB-PBS, primary screen (AID 1144). The following applies: P. aeruginosa PAO1 biofilm, 12 h, higher = more signal.
The nature of assay [13]: basal CRE-LacZ reporter activity in PC12 – cell-based, unstimulated, primary screen (AID 1145). Particulars: no forskolin, luminescence, 4.5 h, higher = more signal, called active from +8 up or from −8 down.
Assay [14] can be described thus: forskolin-driven CRE-LacZ activity in PC12 – cell-based, CRE-LacZ reporter, forskolin-stimulated, primary screen (AID 1146).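 Also: PC12 cells with 6xCRE LacZ reporter stimulated by forskolin 10 µM; beta-galactosidase reporter signal reflecting CREB driven transcription.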 The following applies: luminescence, 4.5 h, higher = more signal, called active from +8 up or from −8 down.
Assay [15] concerns the target Streptavidin (Streptomyces avidinii) (UniProt P22629). The assay can be described thus: compounds binding control protein streptavidin – biophysical, small-molecule microarray, 635/667 nm fluorescence, artefact control for SMM compound annotation, primary screen (AID 1147).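 Also: signal reflects streptavidin binding to arrayed compounds as a control protein.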 Particulars: higher = more signal.
Assay [16] is described as follows: probe aInhba binding on compound microarray – biochemical, small-molecule microarray, 635/667 nm fluorescence, primary screen (AID 1148).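 Also: score merges 667nm spot fluorescence with signal-to-noise for antibody binding to printed compounds.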 Particulars: higher = more signal.
In assay [17] the target is Torsin-1A (Homo sapiens) (UniProt O14656). The assay is described as follows: TOR1A wild-type binding on microarray – cell lysate, small-molecule microarray, lysate, 635/667 nm, primary screen (AID 1149). The following applies: COS7 hTOR1A-WT lysate, 635 nm fluorescence, higher = more signal.
Chain of Torsin-1A (Homo sapiens) (O14656 whole entry, looked up): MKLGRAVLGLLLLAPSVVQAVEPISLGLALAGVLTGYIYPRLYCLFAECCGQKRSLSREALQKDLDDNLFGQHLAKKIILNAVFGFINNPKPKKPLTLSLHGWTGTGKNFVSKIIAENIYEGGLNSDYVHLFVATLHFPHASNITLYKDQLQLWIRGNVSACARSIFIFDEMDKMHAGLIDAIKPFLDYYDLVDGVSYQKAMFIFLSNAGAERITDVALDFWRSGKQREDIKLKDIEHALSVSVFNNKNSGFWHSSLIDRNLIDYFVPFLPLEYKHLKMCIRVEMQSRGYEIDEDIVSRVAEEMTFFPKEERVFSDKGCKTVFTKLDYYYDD
For assay [18] the target is unchanged. The assay can be described thus: torsin A mutant lysate binding on microarrays – cell lysate, small-molecule microarray, COS7 lysate, 635/667 nm fluorescence, primary screen (AID 1150).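 Also: score pools 667 nm emission and signal to noise measuring lysate protein binding.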 Particulars: COS7 hTOR1A mutant lysate, 635 nm fluorescence, higher = more signal.
Assay [19] concerns Sonic hedgehog protein (Shh). The assay is described as follows: Sonic hedgehog microarray binding compounds – biochemical, small-molecule microarray, 635/667 nm fluorescence, primary screen (AID 1151).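 Also: Shh protein binding to compounds spotted on small-molecule microarray slides; score combines spot fluorescence intensity with signal-to-noise across triplicate slides.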 Particulars: 635 nm fluorescence, higher = more signal.

The source made the active and inactive calls. Unless noted, no rule for the calls is given here.

Chain of Streptavidin (Streptomyces avidinii) (P22629 whole entry, looked up): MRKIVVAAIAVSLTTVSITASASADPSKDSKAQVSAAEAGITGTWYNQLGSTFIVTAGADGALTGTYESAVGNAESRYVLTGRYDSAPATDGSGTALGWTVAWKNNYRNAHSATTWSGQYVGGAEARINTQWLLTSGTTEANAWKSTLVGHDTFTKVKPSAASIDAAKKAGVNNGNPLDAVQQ
Chain of Follistatin (Homo sapiens) (P19883 whole entry, looked up): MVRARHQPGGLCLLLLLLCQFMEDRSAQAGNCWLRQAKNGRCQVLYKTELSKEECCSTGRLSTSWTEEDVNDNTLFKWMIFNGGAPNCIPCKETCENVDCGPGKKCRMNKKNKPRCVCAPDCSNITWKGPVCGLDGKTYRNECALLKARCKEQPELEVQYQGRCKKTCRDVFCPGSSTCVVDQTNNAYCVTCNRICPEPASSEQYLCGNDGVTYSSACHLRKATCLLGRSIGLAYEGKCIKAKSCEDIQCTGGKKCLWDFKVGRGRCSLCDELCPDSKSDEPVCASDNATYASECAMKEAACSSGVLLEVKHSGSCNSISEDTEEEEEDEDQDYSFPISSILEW

As to `C=C(CCCC)C(=O)CC[C@H](OC(C)=O)c1cccc(OCCO)c1`, the composite z-score was -0.393 in assay [1]; -0.755 in assay [2]; 0.5 in assay [3]; -1.29 in [4]; -0.732 in [5]; -0.546 in assay [6]. The composite z-score in the assay with Lefty1 is -0.492; in [8], -0.881; in assay [10], -0.247; in assay [15], -0.613; in assay [16], -0.183; with Torsin-1A (Homo sapiens) [17], -0.576. Besides, the composite z-score with Torsin-1A (Homo sapiens) [18] is -0.132; in assay [19], 0.103. The z-score was -0.299 in assay [7]; 0.0336 (inactive) in assay [9]; -3.51 (inactive) in [11]; 0.428 (inactive) in assay [12]; 0.914 (inactive) in assay [13]; -0.057 (inactive) in assay [14].
As to `CC(C)(C)OC(=O)CC[C@@]1(C(N)=O)N=C(c2ccc(OCCCO)cc2)O[C@@H]1c1ccccc1`, the composite z-score is 1.27 in assay [1]; 1.13 in assay [2]; 0.754 in assay [3]; 0.971 in assay [4]; 0.136 in [5]; -0.343 in assay [6]. Also, the composite z-score in the assay with Lefty1 was -0.0503; in assay [8], 0.178; in assay [10], 0.22; in [15], 0.818; in assay [16], -0.0533; with Torsin-1A (Homo sapiens) [17] it was 0.361. Further, the composite z-score with Torsin-1A (Homo sapiens) [18] is 1.42; in [19], -0.954. In addition, the z-score in assay [7] is -0.655; in assay [9], -0.637 (inactive); in assay [11] it was -0.0043 (inactive); in assay [12], -0.256 (inactive); in [13], 1.5 (inactive); in [14] it was -1.12 (inactive).
As for `O=C1C[C@]2(c3ccc([N+](=O)[O-])cc3)C(=O)N(CCN3CCOCC3)c3cc(CO)ccc3[C@H]2N1C1CCCCC1`, the composite z-score in assay [1] is -0.106; in assay [2], -1.24; in [3], -0.617; in assay [4], 0.975; in assay [5], -0.414; in assay [6] it was 0.189. In addition, the composite z-score in the assay on Lefty1 was -0.599; in assay [8], 0.409; in assay [10] it was -0.179; in assay [15], -0.834; in assay [16] it was -0.0021; with Torsin-1A (Homo sapiens) [17], -0.489. Moreover, the composite z-score is -0.517 with Torsin-1A (Homo sapiens) [18] and -0.132 in [19]. For the same molecule, the z-score is 0.631 in assay [7]; -0.648 (inactive) in assay [9]; -2.16 (inactive) in assay [11]; -0.02 (inactive) in [12]; -0.322 (inactive) in assay [13]; 0.254 (inactive) in assay [14].
For the molecule `O=C1OCC=C[C@H]2OC34C=CCN(c5ccc6ccccc6c5)C(=O)[C@H]3N(CCCCCCO)C(=O)[C@@H]4[C@@H]12` (stereo not given in full), the composite z-score in assay [1] is 2.67; in assay [2] it was -0.593; in [3], 0.806; in assay [4], -0.9; in assay [5], -1.18; in assay [6] it was -0.595. For the same molecule, the composite z-score in the assay on Lefty1 was -0.732; in [8] it was -0.434; in assay [10], -0.565; in assay [15], -0.719; in assay [16] it was -0.018; with Torsin-1A (Homo sapiens) [17] it was 1.62. For the same molecule, the results for the composite z-score (with Torsin-1A (Homo sapiens) [18]; in [19]) were -1.69 and -0.749, respectively. Moreover, the z-score in assay [7] is 1.16; in [9] it was -0.875 (inactive); in assay [11], 0.165 (inactive); in assay [12], 3.31 (inactive); in assay [13], 0.471 (inactive); in assay [14], -0.0042 (inactive).
As to `CCOC(=O)C[C@H]1[C@H](OC(=O)c2cc3ccccc3oc2=O)[C@@H](NC(=O)Cc2ccc(OC)cc2)c2cc(OCCCO)ccc2N1C(=O)c1ccccc1`, the composite z-score was -0.0228 in assay [1]; 0.376 in assay [2]; -0.0962 in assay [3]; 0.367 in assay [4]; 0.371 in assay [5]; 0.382 in assay [6]. Also, the composite z-score stood at 0.248 in the assay with Lefty1; 0.318 in [8]; 0.0687 in assay [10]; 0.308 in [15]; 0.0713 in assay [16]; 0.388 in the assay with Torsin-1A (Homo sapiens) [17]. In addition, the composite z-score with Torsin-1A (Homo sapiens) [18] stood at 0.804; in assay [19], 0.189. Further, the z-score in assay [7] is -1.01; in assay [9] it was 0.589 (inactive); in assay [11], -3.21 (inactive); in assay [12], -0.797 (inactive); in [13] it was 4.1 (inactive); in [14], -0.27 (inactive).
